Experimental data taken from PubChem BioAssay (EPA / NIEHS).
Calls of active or inactive are those of the source. Rule for the calls: active = hit-call score of the fitted dose curve at least 0.9, where 1 is the maximum; inactive = score below 0.9.

Tested on: SRY-box transcription factor 17 (SOX17) Protein Expression, Deisenroth Lab, SOX17 (gene 64321)
Assay: CCTE_Deisenroth_DEVTOX-GLR_legacy_Sox17: (Legacy) CCTE's DevTox GLR-Endo Assay Evaluation of SRY-box transcription factor 17 (SOX17) Protein Expression, Deisenroth Lab (AID 2284341)
Conditions: actives raise or lower the signal
Summary of the method: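 Endoderm-differentiation readout in RUES2-GLR human pluripotent cells at 48 h, concentrations spanning 1 nM - 200 uM. Sox17-positive cells divided by total cell count; gain or loss relative to DMSO solvent control, n=4 experimental replicates.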

Structure (SMILES) | AC50 | outcome
CCCCOC(=O)c1ccc(O)cc1 | 55.3 µM (active) | –
CO[C@H]1/C=C/O[C@@]2(C)Oc3c(C)c(O)c4c(O)c(c(/C=N/N5CCN(C)CC5)c(O)c4c3C2=O)NC(=O)/C(C)=C\C=C\[C@H](C)[C@H](O)[C@@H](C)[C@@H](O)[C@@H](C)[C@H](OC(C)=O)[C@@H]1C | 72.4 µM (active) | –
OCCO | – | inactive
CC/C(=C(/CC)c1ccc(O)cc1)c1ccc(O)cc1 | 1.24 µM (active) | –

Tested on: SRY-box transcription factor 2 (SOX2) Protein Expression, Deisenroth Lab, SOX2 (gene 6657)
Assay: CCTE_Deisenroth_DEVTOX-GLR_legacy_Sox2: (Legacy) CCTE's DevTox GLR-Endo Assay Evaluation of SRY-box transcription factor 2 (SOX2) Protein Expression, Deisenroth Lab (AID 2284346)
Conditions: not given
Summary of the method: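 Read-out: fraction of Sox2+ cells by high-content fluorescence imaging of fixed RUES2-GLR cells after 48 h differentiation with two 24 h-spaced exposures. Positivity cutoff 5x BMAD above endoderm control median; 0.2% DMSO median subtracted.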

Structure (SMILES) | AC50 | outcome
CCCCOC(=O)c1ccc(O)cc1 | 100 µM (active) | –
CO[C@H]1/C=C/O[C@@]2(C)Oc3c(C)c(O)c4c(O)c(c(/C=N/N5CCN(C)CC5)c(O)c4c3C2=O)NC(=O)/C(C)=C\C=C\[C@H](C)[C@H](O)[C@@H](C)[C@@H](O)[C@@H](C)[C@H](OC(C)=O)[C@@H]1C | – | inactive
OCCO | – | inactive
CC/C(=C(/CC)c1ccc(O)cc1)c1ccc(O)cc1 | 2.43 µM (active) | –
